Max activation data for 59 molecules are collected here from PubChem BioAssay AID977607 (Broad Institute, 2014).

Screen size: about 1,500 compounds; about 460 (31%) were called active. About 1% were inconclusive and are not listed. These entries were drawn from the full list. Entries with a potency or affinity are not part of this list. Unmarked numbers belong to inactive results.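 The calls were made as follows: active = curve reaches 40% activation over neutral controls at an AC40 no higher than the top valid tested concentration; inconclusive = no clear call, values can overlap the other calls; inactive = signal moving opposite to the expected increase, and the rest.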

The test is described as follows: GLuc-reported insulin release enhancers, glucose-stimulated beta cells – cell-based, INS-1E, Gaussia luciferase, luminescence, cherry-pick, set 2, dose response (AID 977607).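 Also: 0% = median of the plate neutral control wells.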 As to conditions: INS-1E GLuc insulin secretion reporter, 2-3 h, hits give high values; at 35 µM, 100% = signal doubled over neutral wells unless noted.
Take `CCc1nc2n[nH]c(N)c2c2c1CCCC2`: the max activation was 65.3%.

As for `CCc1cc(=O)oc2c(CNCc3ccc(OC)cc3OC)c(O)c(Cl)cc12`, the max activation is 20.4%.

Turning to `COCCNC(=O)c1cc2c(c(-c3cccc(C#Cc4ccc(OC)c(OC)c4)c3)n1)[C@H](CCO)N(S(=O)C(C)(C)C)C2` (some centres undefined), the max activation was 8.82% [at 11 µM, 100% = signal doubled over neutral wells].

Regarding `CC(C)(C)c1ccc(S(=O)(=O)N2CC(C(=O)O)Oc3ccc(Cl)cc32)cc1` (centres undefined), the max activation is -11.3% [at 0.015 µM, 100% = signal doubled over neutral wells].

As for `Cc1ccccc1C(=O)NC1CCSC1=O` (centres undefined), the max activation is -21.5% [at 0.005 µM, 100% = signal doubled over neutral wells].

Consider `COc1ccc(C(=O)Nc2nnc(-c3cccs3)s2)cc1`, for which the max activation is -13.2% [at 0.135 µM, 100% = signal doubled over neutral wells].

As to `CN(C)CCCN(C(=O)CCOc1ccccc1)c1nc2c(F)cccc2s1`, the max activation is -32.2% [at 11 µM, 100% = signal doubled over neutral wells].

`OC1(C#Cc2c(-c3ccsc3)sc3ccccc23)CCCCC1`: the max activation was 50.8%.

With `Cc1cc(-c2ccccc2)n2nc(N)nc2n1`, the max activation is -24.8% [at 0.046 µM, 100% = signal doubled over neutral wells].

For `O=c1c2ccccc2nnn1Cc1ccccc1`, the max activation is -23.5% [at 0.42 µM, 100% = signal doubled over neutral wells].

Turning to `Cc1ccc2nc(N3CCN(C(=O)CCCC(=O)O)CC3)nc(-c3ccccc3)c2c1`, the max activation is 12.5% [at 11 µM, 100% = signal doubled over neutral wells].

For the molecule `COC(C)(C)c1cc(C(C)(C)C)nc(N)n1`, the max activation was -18.4% [at 0.005 µM, 100% = signal doubled over neutral wells].

In the case of `COc1cccc(-n2c(=O)c3ccccc3n(CC(=O)NCC3CCCO3)c2=O)c1` (centres undefined), the max activation was -15.9% [at 0.015 µM, 100% = signal doubled over neutral wells].

With `O=C(COc1ccccc1)N(Cc1cccc(F)c1)C1CCS(=O)(=O)C1` (centres undefined), the max activation was -16.7% [at 3.8 µM, 100% = signal doubled over neutral wells].

Consider `CC(Oc1ccc2c3c(c(=O)oc2c1)CCCC3)C(=O)NCc1cccnc1` (centres undefined), for which the max activation is 27.7% [at 0.42 µM, 100% = signal doubled over neutral wells].

As for `O=C(COC(=O)c1cccnc1Cl)Nc1cc(S(=O)(=O)N2CCCCCC2)ccc1Cl`, the max activation was -32.2%.

As to `COc1cc(OC)c(OC)cc1CCC(C)NC(=O)Cc1ccccc1` (centres undefined), the max activation was 27.7% [at 0.005 µM, 100% = signal doubled over neutral wells].

With `CCOc1ncccc1C(=O)NC(C)CCc1ccccc1` (centres undefined), the max activation was 29.7%.

For the molecule `C[C@H]1CN=C(N(C)C)N1CC1CCCC1`, the max activation was -12% [at 0.015 µM, 100% = signal doubled over neutral wells].

Turning to `Cc1ccc(C(=O)N2CCN3C(=O)c4ccccc4C23c2ccccc2)cc1` (centres undefined), the max activation is -24.9%.

In the case of `CCCCCCn1c(SCC(C)C)nc2c1c(=O)[nH]c(=O)n2C`, the max activation was 12.8%.

As for `Cn1c(=O)[nH]c(=O)c2c1nc(NC1CCCC1)n2Cc1ccccc1`, the max activation was -12.1% [at 0.0016 µM, 100% = signal doubled over neutral wells].

On to `C=CCn1c(SCc2ccccc2)nc2c1c(=O)[nH]c(=O)n2C`, for which the max activation was -13.1% [at 0.015 µM, 100% = signal doubled over neutral wells].

Regarding `CN(Cc1ccccc1)c1nc2c(c(=O)[nH]c(=O)n2C)n1Cc1ccccc1`, the max activation is 14.1% [at 11 µM, 100% = signal doubled over neutral wells].

In the case of `O=C(O)C(Cc1ccc(O)cc1)N1C(=O)c2ccccc2C1=O` (centres undefined), the max activation is -22% [at 0.046 µM, 100% = signal doubled over neutral wells].

Turning to `COc1ccc(CCN(C)C(=O)Cn2c(=O)oc3ccccc32)cc1OC`, the max activation was -16.4%.

With `CCOc1ccc2oc(C(=O)N(C)CCc3ccc(OC)c(OC)c3)c(C)c2c1`, the max activation was 47.7%.

With `Cc1ccc(Nc2ncnc3sccc23)c(C)c1`, the max activation is -16% [at 0.015 µM, 100% = signal doubled over neutral wells].

In the case of `CCCCc1c(-c2ccccc2OC)ncn1Cc1ccc(C)cc1`, the max activation is -22.3% [at 11 µM, 100% = signal doubled over neutral wells].

Consider `CCCCc1c(-c2ccccc2OC)ncn1C(C)c1ccccc1` (centres undefined), for which the max activation is 37.1%.

As for `COc1ccc(CCN2C(=O)CC(Cc3ccccc3)C2=O)cc1OC` (centres undefined), the max activation was -9.21% [at 0.046 µM, 100% = signal doubled over neutral wells].

As to `CCOc1cc(C2C3=C(CC(C)(C)CC3=O)Nc3n[nH]c(C)c32)ccc1O` (centres undefined), the max activation is -17.9% [at 0.015 µM, 100% = signal doubled over neutral wells].

Turning to `c1csc(-c2nc(NCC3CCCO3)c3ccccc3n2)c1` (centres undefined), the max activation is 39.8% [at 11 µM, 100% = signal doubled over neutral wells].

Regarding `Cn1nnnc1Sc1ncnc2scc(-c3ccc(F)cc3)c12`, the max activation was -12.9% [at 0.42 µM, 100% = signal doubled over neutral wells].

As for `NC1=NC[C@H](Cc2ccccc2)N1CCCCC1CCCCC1`, the max activation is -33.4% [at 11 µM, 100% = signal doubled over neutral wells].

As to `COc1ccc(C[C@H]2CN3C(=NC[C@@H]3Cc3ccccc3)N2CCNC(=O)CCC2CCCCC2)cc1`, the max activation was 62.1%.

With `Cc1cc(NS(=O)(=O)c2ccc(NC(=O)C(C)Oc3ccccc3Cl)cc2)no1` (centres undefined), the max activation was -22.4% [at 0.015 µM, 100% = signal doubled over neutral wells].

As to `CCOc1ccccc1CNC(c1ccccc1)c1ccccc1`, the max activation is -22.9% [at 11 µM, 100% = signal doubled over neutral wells].

Take `C/C(=N\NC(=O)CO/N=C(\C)c1cccs1)c1ccc(N)cc1`: the max activation was -25.9%.

Take `O=C(Nc1ncn[nH]1)c1ccc(Cl)c(Cl)c1`: the max activation is -14.6% [at 0.135 µM, 100% = signal doubled over neutral wells].

Turning to `COc1cc2ccc(C(C)=NNC(N)=S)cc2cc1OC`, the max activation is -23.9% [at 0.135 µM, 100% = signal doubled over neutral wells].

Regarding `CC(C)CCN1C(=O)CSCC1(C)C(=O)NC(C)C` (centres undefined), the max activation is -10.4%.

On to `Cc1cccn2cc(CNS(=O)(=O)c3ccc4ccccc4c3)nc12`, for which the max activation is 34% [at 3.8 µM, 100% = signal doubled over neutral wells].

`COCCn1c(=S)[nH]c2sc3c(c2c1=O)CCCC3`: the max activation was -29.9% [at 11 µM, 100% = signal doubled over neutral wells].

As for `COc1cc(CN2CCC(n3nccc3NC(=O)C3CCOC3)CC2)ccc1F` (centres undefined), the max activation is -11.8%.

`COc1ccccc1-n1cnc2sc(C)c(C)c2c1=O`: the max activation is 29.4% [at 11 µM, 100% = signal doubled over neutral wells].

Take `COc1ccc(S(=O)(=O)NC2CCCCC2)cc1C`: the max activation was 14.2% [at 3.8 µM, 100% = signal doubled over neutral wells].

On to `COc1ccc(C(=O)OCC(=O)NC(=O)NC2CCCC2)cc1OC`, for which the max activation is -7.36% [at 0.005 µM, 100% = signal doubled over neutral wells].

As for `COc1ccc(C2N(c3ccccc3)C(=O)C2(F)F)cc1OC` (centres undefined), the max activation was -13.7%.

`CCSc1nnc2ccc(-c3ccc(C)cc3)nn12`: the max activation is 18.5% [at 0.015 µM, 100% = signal doubled over neutral wells].

`O=C(COc1ccccc1)Nc1ccccc1C(=O)NC1CC1`: the max activation is -11.7% [at 0.046 µM, 100% = signal doubled over neutral wells].

On to `O=C(CC(c1ccccc1)c1ccco1)N1CCOCC1` (centres undefined), for which the max activation was 18.9% [at 1.2 µM, 100% = signal doubled over neutral wells].

On to `CC(=O)c1c(O)c2cccc3c2n(c1=O)CCC3`, for which the max activation is -22.5% [at 0.046 µM, 100% = signal doubled over neutral wells].

Take `Cc1ccccc1S(=O)(=O)N1CC(=O)N2[C@@H](CO)[C@H](c3ccc(C#CCC4CCCC4)cc3)[C@@H]2C1`: the max activation is 276% [at 35 µM].

Take `CCC(=O)Nc1cc(C(C)(C)C)ccc1C(C)=O`: the max activation is -23.6% [at 0.135 µM, 100% = signal doubled over neutral wells].

Take `O=C(c1cccs1)N(Cc1ccccn1)Cc1ccco1`: the max activation was -16.4% [at 0.015 µM, 100% = signal doubled over neutral wells].

Turning to `CN1CCN(c2ccc(CNC(=O)C3(C)Cc4c(-c5ccccc5)ccnc4O3)cc2)CC1` (centres undefined), the max activation is -21.2% [at 0.005 µM, 100% = signal doubled over neutral wells].

In the case of `CNC(=O)c1[nH]nc2c1CCc1cc(OC)ccc1-2`, the max activation was -16.9% [at 0.005 µM, 100% = signal doubled over neutral wells].

Take `COc1ccc2c(c1)CCc1cc(C(=O)O)sc1-2`: the max activation is -25.3% [at 0.135 µM, 100% = signal doubled over neutral wells].
